In all, about 350,000 compounds went through this assay and about 9,900 (2.8%) were called active. Roughly 15% stayed inconclusive and do not appear here. Calls follow the shape of the dose curve; as a rule, active = well fitted activation curve with a large enough effect; inconclusive = small, poorly fitted or top-dose-only effect; inactive = no such curve, though single readings can be large or run the other way. Many of the other results were omitted from the sample, so actives are more common in it than they were.
test: A quantitative high throughput screen for small molecules that induce DNA re-replication in MCF 10a normal breast cells.; also: nearly all actives have a fitted effect of over 50% in size; as to activity, positive = re-replication: % of control where 0% means no effect; details: MCF 10A DNA re-replication, Hoechst nuclear intensity, 48 h; series mostly up to 46.1 µM; activity, positive = re-replication: at the top concentration
Potency is read from the fitted curve at half-maximal effect.

| SMILES | activity, positive = re-replication | Potency |
| --- | --- | --- |
| N/C(=N\OC(=O)N1c2ccccc2Sc2ccccc21)c1ccc(Br)cc1 |  | 5.17 µM (active) |
| CCN(CC)c1ccc(/C=N/Nc2nc(C)cc(C)n2)c(O)c1 |  | 18.4 µM (active) |
| O=C(N[C@H]1C/C=C\C(c2ccc(F)cc2)N(Cc2ccccc2)C(=O)C1)OCC1c2ccccc2-c2ccccc21 (stereo partly drawn) | -15% (inactive) |  |
| COc1ccc(-c2csc(Nc3ccccn3)n2)cc1 | 0.252% (inactive) |  |
| CC(C)CCN1CCN=C1N(C)C | -20.8% (inactive) |  |
| CSc1ccc(Cl)c(C(=O)OCC(=O)N2CCNC2=O)c1 | -3.13% (inactive) |  |
| O=C(N/N=C/c1coc2ccccc2c1=O)c1cc2ccccc2o1 | 17.6% (inactive) |  |
| O=C(O)c1ccc(N/N=C/c2ccc3ncccc3c2)cc1 | -0.921% (inactive) |  |
| O=C(CSc1nnc(-c2ccncc2)o1)Nc1cccc(Cl)c1 | -3.65% (inactive) |  |
| Cc1ccc(NC(=O)CCC(=O)N2CCC(c3ccccc3)=N2)cc1S(=O)(=O)N1CCCCC1 |  | 18.4 µM (active) |
| CCC(C)NC(=O)c1ccc(NC(=O)CC2SC(N3CCCCC3)=NC2=O)cc1 (stereo not drawn) | -1.6% (inactive) |  |
| O=C(CN1C(=O)NC2(CCCCC2)C1=O)N1CCN(C(=O)c2cccs2)CC1 | -2% (inactive) |  |
| c1ccc(-c2ccc(OCCN3CCOCC3)cc2)cc1 | 10.6% (inactive) |  |
| Cc1csc(SCC(=O)N(c2ccccc2)C(C)C)n1 | 15.8% (inactive) |  |
| CCOc1cccc(/C=C/c2ccc3ccccc3n2)c1OC(C)=O |  | 23.1 µM (active) |
| Cc1ccccc1-c1nc(C#N)c(NCc2ccco2)o1 | -0.678% (inactive) |  |
| Cc1ccc(-c2nn(-c3ccccc3)cc2C(=O)Nc2cccc(S(=O)(=O)N3CCOCC3)c2)cc1 | 1.34% (inactive) |  |
| O=S(=O)(O)c1cc2onnc2c2ccccc12 | -6.01% (inactive) |  |
| O=C(CC1NCCNC1=O)Nc1ccc(Oc2ccccc2)cc1 (stereo not drawn) | -9.06% (inactive) |  |
| O=C(C[C@H]1C/C=C\C[C@@H](NC(=O)OCC2c3ccccc3-c3ccccc32)C(=O)O[C@@H](c2ccccc2)CNC1=O)N[C@H](CO)Cc1ccccc1 |  | 10.3 µM (active) |
| Cc1noc(C)c1C(=O)OC(C)C(=O)Nc1ccc2c(c1)OCO2 (stereo not drawn) | -1.99% (inactive) |  |
| CCN(CC)S(=O)(=O)c1ccc(N2CCOCC2)c(NC(=O)C(C)Oc2ccc(F)cc2)c1 (stereo not drawn) | 0.635% (inactive) |  |
| O=C(NN=C1CCC(=NNC(=O)c2cccnc2)CC1)c1cccnc1 |  | 0.58 µM (active) |
| CCN(C(=O)COC(=O)c1c(C)nn(-c2ccccc2)c1Cl)c1c(N)n(Cc2ccccc2)c(=O)[nH]c1=O | -1.57% (inactive) |  |
| CCOC(=O)c1cnc(SCC(=O)Nc2ccccc2C(=O)OC)nc1N | 16.1% (inactive) |  |

| SMILES | activity, positive = re-replication | Potency |
| --- | --- | --- |
| Cc1cccc(N2CCN(c3ccc(NC(=O)/C=C\C(=O)O)cc3)CC2)c1 | 3.14% (inactive) |  |
| Cc1ccc(C(=O)NCCN2CCOCC2)cc1C | -21.7% (inactive) |  |
| Fc1ccc2cnc(-c3ccccc3)cc2c1 | -6.69% (inactive) |  |
| CCOc1ccc(NC(=O)CN(C)C(=O)c2cccc(S(=O)(=O)N3CCCC3)c2)cc1OCC | -0.541% (inactive) |  |
| CCOC(=O)N1CCN(CCC(=O)Nc2cc(OC)ccc2OC)CC1 | 1.69% (inactive) |  |
| Cc1ccc(-c2nc3ccccc3[nH]2)cc1NC(=O)c1sc2ccccc2c1Cl |  | 20.6 µM (active) |
| Cc1cc(C(=O)OCC(=O)N2C(C)CCCC2C)c2ccccc2n1 (stereo not drawn) | 3.65% (inactive) |  |
| COc1cccc(CNC(C)C(=O)Nc2ccc(S(=O)(=O)N3CCCC3)cc2)c1 (stereo not drawn) | 5.52% (inactive) |  |
| Cc1ccnc(SCCn2c(Br)nc3c2c(=O)[nH]c(=O)n3C)n1 | -10.4% (inactive) |  |
| COCCn1c(C)cc(C(=O)CN2c3cccc4cccc(c34)S2(=O)=O)c1C | 18.7% (inactive) |  |
| CN(c1ccc(OCC(=O)O)cc1)S(=O)(=O)c1ccc2ccccc2c1 | -2.95% (inactive) |  |
| O=c1ccc(S(=O)(=O)N2CCCC2)cn1Cc1nc(-c2ccccc2)no1 | 6.01% (inactive) |  |
| Cc1ccc(NC(=O)CCNC(=O)c2ccc([N+](=O)[O-])cc2)cc1S(=O)(=O)N1CCOCC1 | 13.8% (inactive) |  |
| O=C1OC(Cc2ccccc2)C(c2ccccc2)C1=O (stereo not drawn) | 11.9% (inactive) |  |
| Cc1nnc(N/N=C/c2ccccn2)[nH]c1=O |  | 2.59 µM (active) |
| CC(C)c1nc2ccc(C(=O)O)cc2[nH]1 |  | 11.6 µM (active) |
| CC(=O)Nc1ccc(-c2csc(NC=C3C(=O)OC(C)(C)OC3=O)n2)cc1 | -2.67% (inactive) |  |
| Cc1cccc(CS(=O)(=O)c2ncc(Cl)c(C(=O)Nc3ccc(F)cc3)n2)c1 | 28.2% (inactive) |  |
| O=C(OCC(=O)N1CCCCCC1)c1ccc(Br)c(S(=O)(=O)N2CCOCC2)c1 | 1.89% (inactive) |  |
| COc1ccc(CC(=O)NCC(=O)N/N=C/c2cc(Br)ccc2OC)cc1 | 11% (inactive) |  |
| C/[N+]([O-])=C\c1ccc([N+](=O)[O-])o1 | 14.2% (inactive) |  |
| C=CCn1c(SCC(=O)NCC2CCCO2)nc2sc(C)c(C)c2c1=O (stereo not drawn) | 0.828% (inactive) |  |
| Cc1cccc(NC(=S)NC(=O)c2ccc(Br)o2)c1 | 19.9% (inactive) |  |
| Cc1ccc(-c2csc(NC(=O)Cn3[nH]c(=O)c4ccccc4c3=O)n2)cc1 |  | 3.26 µM (active) |
| O=C(Nc1nc2c(F)cc(F)cc2s1)C1COc2ccccc2O1 (stereo not drawn) | 5% (inactive) |  |

| SMILES | activity, positive = re-replication | Potency |
| --- | --- | --- |
| O=C(Cc1ccc(Br)cc1)N1CCN(c2ccccn2)CC1 | 24.3% (inactive) |  |
| O=C(CC(Cc1ccccc1)C(=O)O)NCCc1ccc2c(c1)OCO2 (stereo not drawn) | 2.45% (inactive) |  |
| O=C(O)c1ccc(NC(=O)C2CCCCC2)cc1 | 0.989% (inactive) |  |
| NC(=O)c1ccccc1N(Cc1ccccc1)S(=O)(=O)c1ccccc1 | 8.11% (inactive) |  |
| O=C1CC2(CCCC2)C(=O)N1CN1CCN(S(=O)(=O)c2ccc(F)cc2F)CC1 | 15.1% (inactive) |  |
| Cc1ccc(OCCOCCOc2ccc(Br)cc2/C=N\NC(=O)c2ccncc2)cc1 |  | 20.6 µM (active) |
| O=C1Nc2c(Br)cc(Br)cc2C1(O)N1CCOCC1 (stereo not drawn) |  | 8.2 µM (active) |
| CCc1ccccc1NC(=O)c1ccc2snnc2c1 | 6.7% (inactive) |  |
| CC(OC(=O)c1cc2ccccc2[nH]1)C(=O)N(C)c1ccccc1 (stereo not drawn) | 9.46% (inactive) |  |
| COc1ccc(-n2c(=S)[nH]c3sc4c(c3c2=O)CCc2ccccc2-4)cc1 | -4.02% (inactive) |  |
| CC[C@]12c3[nH]c4ccc(OC)cc4c3CCN1C(=O)C(CC(=O)NCc1ccco1)C[C@@H]2C(=O)N1CCN(C(=O)C2CC2)CC1 (stereo partly drawn) | 12.3% (inactive) |  |
| c1ccc(CNc2ncnc3[nH]ncc23)cc1 | 7.58% (inactive) |  |
| COc1cc(NC(=O)COC(=O)c2cc(S(=O)(=O)N3CCOCC3)ccc2F)cc(OC)c1 | 3.72% (inactive) |  |
| COc1ccc(CCn2c(=N)c(C(=O)NCc3ccco3)cc3c(=O)n4cccc(C)c4nc32)cc1 |  | 18.4 µM (active) |
| COCC(=O)Nc1ccc(Br)cc1 | -6.21% (inactive) |  |
| COc1cccc(C(=O)NNC(=O)/C=C/c2ccccc2)c1 | 3.32% (inactive) |  |
| CCCCN(CC(=O)Nc1cccc(S(=O)(=O)N2CCCC2)c1)Cc1nc2ccccc2c(=O)[nH]1 | 22.4% (inactive) |  |
| O=C(Nc1c(Br)cc2c(c1Br)Cc1ccccc1-2)C(F)(F)F | 14.3% (inactive) |  |
| CC(=O)c1sc(NC(=O)CCCOc2ccccc2C)nc1C | -8.51% (inactive) |  |
| CCN1CCN(C(=O)CSc2ccc(C)cc2)CC1 | 0.479% (inactive) |  |
| Cc1[nH][nH]c(=O)c1N=Nc1ccccc1 | 1.74% (inactive) |  |
| COc1ccc(OC)c(NC(=O)c2sc3nc(C)cc(C)c3c2N)c1 |  | 11.6 µM (active) |
| COc1ccc(NC(=O)Nc2cccc3cccnc23)cc1 | 0.777% (inactive) |  |
| Cc1cc2c(cc1C)NC1(C[C@H]3CCC(=O)N4CC[C@@H](C1)[C@@H]34)C(=NC(C)(C)CC(C)(C)C)N2 (stereo partly drawn) | -13.3% (inactive) |  |
| COc1ccccc1NC(=O)COC(=O)COc1ccccc1F | 4.21% (inactive) |  |

| SMILES | activity, positive = re-replication | Potency |
| --- | --- | --- |
| COc1ccc(-c2cc3ncccc3cn2)cc1 | 11.1% (inactive) |  |
| CC(/C=N/NC(=O)c1ccncc1)=C\c1ccco1 | -2.95% (inactive) |  |
| NC(=O)c1cc(-c2cccnc2)nc2ccc(Br)cc12 | -0.473% (inactive) |  |
| CCCN(CC1CC1)C(=O)COC(=O)c1ccc(C)cc1O | 5.42% (inactive) |  |
| N=C1C(c2nc3ccccc3s2)=C(O)CN1NC(=O)c1ccc([N+](=O)[O-])cc1 |  | 3.66 µM (active) |
| CC1=CC(=NNS(=O)(=O)c2ccc([N+](=O)[O-])cc2)CC(C)(C)C1 | 9.01% (inactive) |  |
| Cc1onc(-c2c(F)cccc2Cl)c1C(=O)N(C)CC(=O)Nc1cccc(F)c1 | 7.52% (inactive) |  |
| Cc1ccc(C(C[N+](=O)[O-])c2c(C)cc3ccccn23)cc1 (stereo not drawn) |  | 20.6 µM (active) |
| Cc1cc(N2CCN(c3ccccc3)CC2)nc(N2CCOCC2)n1 | 11.3% (inactive) |  |
| FC(F)(F)c1cc(-c2cccs2)nc(NCc2ccco2)n1 | 13.3% (inactive) |  |
| CCOC(=O)c1ccccc1NC(=O)CSc1nc2ccccc2c(=O)[nH]1 |  | 18.4 µM (active) |
| Cc1ccc(S(=O)(=O)N2C[C@@H]3CCCC[C@@H]3[C@@H](C)[C@H]2c2cn(Cc3ccccc3)c3ccc(F)cc23)cc1 | 2.93% (inactive) |  |
| COc1ccccc1CNC(=O)c1cc(=O)c2ccccc2o1 | -23.8% (inactive) |  |
| CCN(CC)C(=O)c1sc2nc(-c3ccccc3)ccc2c1N |  | 23.1 µM (active) |
| c1cncc(-c2nnc3n2C2(CCCCC2)Cc2ccccc2-3)c1 | 1.24% (inactive) |  |
| CCCCCCSc1ccc([C@@H]2[C@H]3C(=O)N(CC)C(=O)[C@H]3[C@]3(C(=O)OC)CCCCN23)cc1 | -61.3% (inactive) |  |
| O=C1NC(c2ccccc2)Cc2ccncc21 (stereo not drawn) | 1.31% (inactive) |  |
| Cc1ccc(C)c(C(=O)COC(=O)Cn2[nH]c(=O)c3ccccc3c2=O)c1 | 5.4% (inactive) |  |
| CC1(C)N=C(N)NC(Nc2ccc(Cl)cc2)=N1 | 11% (inactive) |  |
| COc1ccc(Nc2ccc3ccccc3c2)cc1 |  | 23.1 µM (active) |
| O=C(COc1ccc(Cl)cc1Cl)N/N=C/c1ccccn1 | 7.32% (inactive) |  |
| COc1ccc2nc(N3C(=O)C(O)=C(C(=O)c4ccco4)C3c3ccco3)sc2c1 (stereo not drawn) | 2.93% (inactive) |  |
| Cc1ccc(O)c(NC(=O)COc2cc(C)ccc2C)c1 | -0.0794% (inactive) |  |

Source: PubChem BioAssay AID624296 (National Center for Advancing Translational Sciences (NCATS), 2012)
